These results are taken from PubChem BioAssay (NCATS).

Inconclusive results are not listed. A structure can be active in one record and inactive in another. The source made the active and inactive calls. Calls come from the whole dose curve; as a rule, active = well fitted inhibition curve with a large enough effect in the repeat runs; inconclusive = weak or mixed curves; inactive = no such curve, though single readings can be large or run the other way.
% is set by controls: 0 for no effect and ±100 for the full control effect; potency is the fitted concentration of half-maximal effect.

Cytochrome P450 2C9 (Homo sapiens), sequence (P11712 whole entry, looked up): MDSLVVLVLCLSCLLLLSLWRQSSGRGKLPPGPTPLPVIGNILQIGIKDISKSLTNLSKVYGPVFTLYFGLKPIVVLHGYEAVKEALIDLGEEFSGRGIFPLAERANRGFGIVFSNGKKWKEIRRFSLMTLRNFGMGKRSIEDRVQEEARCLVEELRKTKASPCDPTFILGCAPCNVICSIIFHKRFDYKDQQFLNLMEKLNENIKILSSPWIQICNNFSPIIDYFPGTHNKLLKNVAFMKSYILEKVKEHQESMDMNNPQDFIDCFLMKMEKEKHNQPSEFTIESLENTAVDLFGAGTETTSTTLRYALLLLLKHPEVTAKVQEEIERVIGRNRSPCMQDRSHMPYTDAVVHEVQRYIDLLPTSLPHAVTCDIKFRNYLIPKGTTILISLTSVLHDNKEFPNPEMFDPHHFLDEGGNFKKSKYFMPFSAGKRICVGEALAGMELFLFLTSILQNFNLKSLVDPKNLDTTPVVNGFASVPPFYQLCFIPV

The target in this assay is Cytochrome P450 2C9 (Homo sapiens) (UniProt P11712). In words: Cytochrome P450 family 2 subfamily C member 9 (CYP2C9) small molecule antagonists: luciferase biochemical (cell-free) qHTS assay (AID 1645842). Note: nearly all actives have a fitted effect of over 55% in size. Particulars: P450-Glo CYP2C9 enzyme assay, luciferin luminescence; series mostly up to 57.4 µM; activity change, negative = inhibition: at the top concentration. Here is the method:
National Center for Advancing Translational Sciences [NCATS] Assay Overview: Cytochrome P450 (CYP) enzymes are membrane-bound hemeproteins that play a key role in metabolism of drugs and xenobiotics. Assaying the effect of chemicals on CYP isozymes is useful to minimize the adverse drug reactions and toxicities in drug development process. Chemical compounds were tested for their effect on CYP enzyme activities by using P450-Glo (TM) screening systems (Promega Corporation, Madison, WI). These systems provide a luminescent method containing proluciferin substrates and are converted to luciferin products by CYP isozymes. The luciferin products formed are detected with a luciferin detection reagent, and the amount of light produced is proportional to CYP activity. P450-Glo (TM) CYP2C9 screening system (Catalog. No. V9790) was used to detect the compounds that interfere in CYP2C9 activity.
Assay Protocol Summary: Two ul of enzyme-substrate mix supplemented with 0.4% Bovine Serum Albumin was dispensed into medium binding white/solid 1536-well plates (Greiner Bio-One North America Inc., Monroe, NC) using a Flying Reagent Dispenser (FRD, Aurora Discovery, San Diego, CA). […] The assay plates were incubated at room temperature for 10 min. Then 2 ul of NADPH regeneration solution was added to each well of the assay plates using an FRD and incubated at 37C for 1 h. The reaction was stopped by adding 4 ul of detection reagent using an FRD and after 20 min incubation at room temperature, the luminescence signal was measured using a ViewLux plate reader (Perkin Elmer, Shelton, CT). Data were expressed as relative luminescence units.
On the technique in general: qHTS replaces the single test concentration by a dilution series.
For `Clc1ccc(-c2nc3sccn3c2C=NOCc2ccc(Cl)c(Cl)c2)cc1`, the Potency was 3.79 µM (active). Take `CCN(CC)CCNC(=O)c1ccc(N)cc1`: the “activity change, negative = inhibition” value is 7.81% (inactive). In the case of `N#C[C@H]1C[C@H]2C[C@@H]2N1C(=O)[C@@H](N)C12CC3CC(CC(O)(C3)C1)C2`, the “activity change, negative = inhibition” value is 3.66% (inactive).

Regarding `c1ccc2c(-c3cnn4cc(-c5ccc(N6CCNCC6)cc5)cnc34)ccnc2c1`, the “activity change, negative = inhibition” value is 3.02% (inactive). For `CN(C)CCC(c1ccccc1)c1ccccn1` (stereo not given), the “activity change, negative = inhibition” value is 3.45% (inactive).

Regarding `O=C(CCN1CCN(C(=O)OCc2cc(Cl)cc(Cl)c2)CC1)c1ccc2[nH]c(=O)oc2c1`, the Potency is 7.56 µM (active). For the compound `CC[C@]1(O)C[C@@H]2CN(CCc3c([nH]c4ccccc34)[C@@](C(=O)OC)(c3cc4c(cc3OC)N(C)[C@H]3[C@@](O)(C(=O)OC)[C@H](OC(C)=O)[C@]5(CC)C=CCN6CC[C@]43[C@@H]65)C2)C1`, the Potency result was “inactive”.

Consider `CN[C@@H](C)C(=O)N[C@H]1CN(C(=O)CC(C)C)CC[C@H]2CC[C@@H](C(=O)NC(c3ccccc3)c3ccccc3)N2C1=O`, for which the “activity change, negative = inhibition” value was -0.95% (inactive). Regarding `O=c1c(-c2ccc(O)cc2)coc2cc(O)ccc12`, the Potency was 0.213 µM (active). For `CCCCC1C(=O)N(c2ccccc2)N(c2ccccc2)C1=O`, the Potency was 8.71 µM (active). Regarding `COc1cc2ncnc(Nc3ccc(F)c(Cl)c3)c2cc1OCCCN1CCOCC1`, the “activity change, negative = inhibition” value was -23.7% (inactive). As to `CON=C(C(=O)N[C@@H]1C(=O)N2C(C(=O)OCOC(=O)C(C)(C)C)=C(C=Cc3scnc3C)CS[C@H]12)c1csc(N)n1`, the Potency is 12 µM (active). Same read-out and setting: next, `O=c1cc(-c2ccc(O)cc2)oc2cc(O)cc(O)c12`: 21.3 µM (active); `CS(=O)c1ccc(-c2nc(-c3ccc(F)cc3)c(-c3ccncc3)[nH]2)cc1` (stereo not given): 0.952 µM (active). Consider `O=C(NCCN1CCOCC1)c1ccc(Cl)cc1`, for which the “activity change, negative = inhibition” value is 1.52% (inactive). For `CC(C)(C)Cn1c(N)nc2ccc(-c3[nH]c(C(C)(C)C)nc3-c3ccc(F)cc3)nc21`, the Potency is 5.35 µM (active).

Turning to `O=C1C[C@@H](c2ccc(O)cc2)Oc2cc(O)cc(O)c21`, the Potency is 5.35 µM (active).

For `O=C1Nc2ccc(Cl)cc2C(C#CC2CC2)(C(F)(F)F)O1` (stereo not given), the Potency is 12 µM (active). Consider `COc1ccc2c(Oc3ccc(NC(=O)c4c(C)n(CC(C)(C)O)n(-c5ccccc5)c4=O)nc3)ccnc2c1`, for which the Potency was 19 µM (active). As for `CCN1CCC[C@H]1CNC(=O)c1cc(S(N)(=O)=O)ccc1OC`, the “activity change, negative = inhibition” value is 0.951% (inactive).

For the compound `COCCOC(=O)C1=C(C)NC2=C(C(=O)CC(c3ccccc3OC)C2)C1c1cccc(O)c1` (stereo not given), the Potency is 1.69 µM (active). Turning to `O=C(O)c1cc(-c2ccccc2)nc2ccccc12`, the Potency was 27 µM (active) and inactive. The same measure, in the same setting: as for `OC[C@@H](O)[C@H](O)[C@H](O)[C@@H](O)CO`, the entry is “inactive”. For the compound `Cn1c(N2CCCCS2(=O)=O)nc(C(=O)NCc2ccc(F)cc2)c(O)c1=O`, the “activity change, negative = inhibition” value is -1.91% (inactive). For the compound `C[N+](C)(C)CC(=O)O`, the “activity change, negative = inhibition” value was 9.79% (inactive). `COc1ccc(C2CC(c3ccccc3)=NN2c2ccc(S(N)(=O)=O)cc2)cc1` (stereo not given): the Potency was 6.74 µM (active). With `C[C@@H](O)[C@H]1C(=O)N2C(C(=O)O)=C(S[C@@H]3CN[C@H](C(=O)N(C)C)C3)[C@H](C)[C@H]12`, the Potency entry is “inactive”. Regarding `Cc1ccc(C(C)(O)c2nc3ccccc3s2)c(C)c1` (stereo not given), the Potency is 3.01 µM (active).

With `O=C(Nc1ccccc1Br)N[C@@H]1CCN(c2ccc(C(F)(F)F)cn2)C1`, the Potency was 23.9 µM (active).

For `CCOc1ccc(Nc2nc(-c3c(C)nc4ccccn34)cs2)cc1`, the Potency was 13.5 µM (active). As for `CC(C)(C)NC(=O)Nc1cccc(Nc2ncc(F)c(NC(C)(C)CO)n2)c1`, the Potency is 23.9 µM (active). With `CCc1ccc(OCc2ccccc2C(=O)Nc2ccc3nc(C)cc(N)c3c2)cc1`, the Potency was 26.8 µM (active). On to `CN(C[C@@H]1COCCO1)S(=O)(=O)Nc1ccc2ccc3ncc(-c4cnn(C)c4)cc3c(=O)c2c1`, for which the Potency was 0.477 µM (active). Take `Cc1ccc(Nc2cc(-c3cccc(N4C(=O)c5ccccc5C4=O)c3)ncn2)cc1NS(C)(=O)=O`: the Potency is 1.07 µM (active). With `Cc1cccc(C)c1OCC(C)N` (stereo not given), the Potency entry was “inactive”. Take `COc1ccc2cc(-c3nc(-c4ccc(S(C)=O)cc4)[nH]c3-c3ccncc3)ccc2c1` (stereo not given): the Potency was 3.38 µM (active). As for `O=C(Nc1cccc(Br)c1)c1cccc(S(=O)(=O)N2CCCCCC2)c1`, the Potency was 6.01 µM (active). Turning to `COc1ccccc1N1CCN(CCCNc2cc(=O)n(C)c(=O)n2C)CC1`, the “activity change, negative = inhibition” value is -1.46% (inactive). As for `Cc1c(NC(=O)c2ccc(C(C)(C)C)cc2)cccc1-c1cn(C)c(=O)c(Nc2ccc(C(=O)N3CCOCC3)cc2)n1`, the Potency is 2.13 µM (active). As for `CC(=O)CCCCn1c(=O)c2c(ncn2C)n(C)c1=O`, the “activity change, negative = inhibition” value is 8.52% (inactive).
